Experimental data taken from PubChem BioAssay AID1159607 (Small Molecule Screening Facility, UW Madison, 2016).
Several values for one entry are separate records, joined by “and”; a condition that tells them apart may be missing. Equal entries are not always repeated. The whole screen tested about 70,000 compounds, of which about 400 (0.57%) were called active. The sample as a whole holds a higher share of actives than the screen did. A number with no mark means an inactive call. Rule as the data show it: active = FP signal below about 40; inactive = the rest.

What follows are compounds tested on RMI core complex (RMI1/RMI2) binding to FANCM MM2 peptide, human (assay: disruptors of RMI1/RMI2 association with MM2 peptide – biochemical, fluorescence polarization, human, primary screen (AID 1159607)). Details: RMI core complex with F-MM2 peptide, at 33 µM, active compounds read low.

| SMILES | FP signal (polarization) |
| --- | --- |
| Cc1cccc(NC(=O)Nc2ccc(Nc3ccc(-n4cccn4)nn3)cc2)c1C | 85 |
| O=C1CCc2cc(S(=O)(=O)NCc3ccco3)cc3c2N1CCC3 | 54 |
| Cc1cc(C)c2nc(N(CCN(C)C)C(=O)/C=C/c3cccs3)sc2c1 | 92 |
| CCOc1ccc(NC(=O)CC(NCCc2ccc(OC)cc2)C(=O)O)c([N+](=O)[O-])c1 (stereo unspecified) | 51 |
| O=C(c1ccc(=O)n(Cc2cccc(F)c2)n1)N1CCN(Cc2ccccc2)CC1 | 59 |
| Cc1c(NC(=S)Nc2ccc3c(c2)OCO3)c(=O)n(-c2ccccc2)n1C | 59 |
| CCC(CC)C(=O)Nc1nnc(SCc2cc(=O)c(OC(=O)c3ccc(S(=O)(=O)N(CC)CC)cc3)co2)s1 | 53 |
| C=CCn1c(SCC(=O)Nc2nsc(-c3ccccc3)n2)nc2scc(-c3ccco3)c2c1=O | 98 |
| Cc1ccc2nc(NC(=O)CSc3nnc4ccc(-c5ccccn5)nn34)sc2c1 | 69 |
| COc1ccc(Oc2cccc(Cl)c2CNC(=O)c2ccccc2N)cc1 | 60 |
| Oc1ccc(Br)cc1C=Nc1ccccn1 | 41 |
| COc1cc(-c2nnc(NC(=O)c3ccc([N+](=O)[O-])cc3)o2)cc(OC)c1OC | 54 |
| COc1ccc(OC)c(Nc2nc(CC(=O)Nc3nc4ccccc4s3)cs2)c1 | 66 |
| CC(C)CCN1C(=O)C(C)(C)COc2ccc(NC(=O)Cc3ccc(F)cc3)cc21 | 77 |
| Cc1cc(-c2nnc(NC(=O)Cc3ccc(F)cc3)o2)n(C)n1 | 70 |
| CN1C(=O)c2ccc(NC(=O)c3ccn(C)n3)cc2C1=O | 71 |
| CCCc1cc(=O)[nH]c2nnc(SCC(=O)Nc3nc4ccc(C)cc4s3)n12 | 47 |
| COCCN1CCCc2ccc(NS(=O)(=O)c3ccc(C)c(Cl)c3)cc21 | 78 |
| CSc1nc2ccc(NC(=O)c3ccc(Oc4ccc(C(=O)Nc5ccc6nc(SC)sc6c5)cc4)cc3)cc2s1 | 63 |
| Cc1cc(C(=O)Nc2sccc2-c2nc3ccccc3s2)on1 | 107 |
| O=C(N/N=C\c1ccncc1)N/N=C\c1ccncc1 | 54 |
| N#CC(c1ccccc1)N1CCSCC1 (stereo unspecified) | 56 |
| COc1ccc(Cl)cc1C(=O)Nc1nnc(-c2cccc([N+](=O)[O-])c2)s1 | 74 |
| COc1ccc(Cl)c2sc(NNC(=O)c3ccc(S(=O)(=O)N4CCc5ccccc5C4)cc3)nc12 | 11 (active) |

| SMILES | FP signal (polarization) |
| --- | --- |
| CC1(C)Cc2cccc(OCc3ccc(C(=O)NCCN4CCOCC4)cc3)c2O1 | 54 |
| Cc1ccc(-c2nc(N3CCOCC3)sc2-c2ccc([N+](=O)[O-])cc2)cc1 | 74 |
| Cc1nc2c(=O)n(Cc3cccc(F)c3)nc(-c3ccco3)c2s1 | 62 |
| CC1=NN(CCN2CCCCC2)c2nc3c(c(=O)n(CCN4CCCCC4)c(=O)n3C)n2C1C (stereo unspecified) | 65 |
| CCSc1nnc(NC(=O)c2cc(=O)c(OC)co2)s1 | 64 |
| COc1ccc2nc(-c3ccc(OC)c(NC(=O)c4ccccc4Cl)c3)cn2n1 | 13 (active) |
| C(=N/NC1=NCCN1Cc1ccccc1)/c1ccc2c(c1)OCO2 | 51 and 48 |
| CN1C(=O)C(C)(C)COc2ccc(NC(=O)c3ccc(Br)cc3)cc21 | 68 |
| Cc1cccnc1N=Cc1cc(Cl)cc(Cl)c1O | 29 (active) |
| O=C(CC1CCCCN1S(=O)(=O)c1cccs1)Nc1ncccn1 (stereo unspecified) | 69 |
| Clc1ccc(-c2csc(-c3ccncc3)n2)cc1 | 51 |
| Cc1cc(NC(=O)/C=C/c2ccccc2)n(C(C)C)n1 | 67 |
| O=C(Nc1ccc(OC(F)(F)F)cc1)c1cnc2sccn2c1=O | 64 |
| COc1ccccc1/C=C/C(=O)NC(=S)N1CCCC1 | 59 |
| OCc1cnc(SCc2ccc(Cl)c(Cl)c2)n1Cc1ccc(F)cc1 | 67 |
| COc1ccc(-c2csc3c(=O)n(Cc4ccccc4Cl)cnc23)cc1 | 63 |
| CCc1nnc(C2CCN(S(C)(=O)=O)CC2)s1 | 60 |
| CCOC(=O)N1CCN(C(=O)COc2coc(CN3CCc4ccccc43)cc2=O)CC1 | 57 |
| CCN1CCOc2ccc(NC(=O)c3cc4ccccc4oc3=O)cc2C1=O | 62 |
| COc1ccc2nc(-c3ccc(NC(=O)c4c(F)cccc4Cl)cc3)cn2n1 | 122 |
| Cc1c(/C=N\Nc2ccc([N+](=O)[O-])cc2)sc2ccccc12 | 64 |
| CCCc1cc(=O)n(CC(=O)Nc2ccccc2F)cn1 | 65 |
| CN(C)c1ccc(C=NS(=O)(=O)c2cccs2)cc1 | 57 |
| Cc1cc(-c2nnc(NC(=O)/C=C/c3ccccc3Cl)o2)nn1C | 63 |

| SMILES | FP signal (polarization) |
| --- | --- |
| COc1ccc2oc(-c3csc(NC(=O)C4COc5ccccc5O4)n3)cc2c1 (stereo unspecified) | 66 |
| Cc1ccccc1OCCCn1c(C2CC(=O)N(C(C)(C)C)C2)nc2ccccc21 (stereo unspecified) | 69 |
| Cc1cccc(NC(=O)Cn2c(C)cc(C)c(-c3nc(-c4ccc(F)cc4)no3)c2=O)c1C | 137 |
| CSc1ccc2nc(NC(=O)c3ccc(S(=O)(=O)N4CCc5ccccc5C4)cc3)sc2c1 | 70 |
| CCCOc1ccc(Cn2c3ccccc3c3nc4ccccc4nc32)cc1 | 60 |
| O=C(Cn1nc(-c2ccc(F)cc2)c2sc(N3CCCC3)nc2c1=O)Nc1ccc(F)cc1F | 92 |
| COC(=O)c1c(NC(=O)CCS(=O)(=O)c2ccc(Cl)cc2)sc2c1CCC(C)C2 (stereo unspecified) | 96 |
| NNC(=O)c1cccnc1N | 51 |
| O=C(/C=C/c1cccc(F)c1)c1cccs1 | 64 |
| CCOC(=O)c1c(NC(=O)c2ccc(C(=O)OC)cc2)sc2c1CCC2 | 75 |
| O=C(COc1ccc(Cl)cc1Cl)Nc1nnc(SCC(=O)Nc2nnc(-c3cccc([N+](=O)[O-])c3)s2)s1 | 16 (active) |
| Cc1ccc(S(=O)(=O)/C(C#N)=C/N2CCN(c3cccc(Cl)c3)CC2)cc1C | 71 |
| COc1ccc(S(=O)(=O)NNC(=O)CSCc2nc(-c3ccc(Cl)cc3)cs2)cc1 | 78 and 65 |
| O=C(CSc1nnc2ccc(-c3cccs3)nn12)NCCc1ccccc1 | 54 |
| O=C(Cc1csc(Nc2ccccc2)n1)NCc1ccccc1Cl | 63 |
| COc1cc(-c2noc(-c3cc(-c4ccccc4)n[nH]3)n2)cc(OC)c1OC | 95 |
| Cc1ccc(C)c(NC(=O)CCS(=O)(=O)c2ccccc2)c1 | 70 |
| Cc1ccc(NC(=O)C(=O)Nc2cc(F)ccc2F)cc1N1CCCC1=O | 54 |
| CN(C)c1ccc(CCCNC(=O)COc2ccc(Cl)cc2)cc1 | 69 |
| Cc1ccc2c(c1)N(C(=O)Cn1nc3ccc(S(=O)(=O)C(C)(C)C)nn3c1=O)CCO2 | 64 |
| c1ccc(-c2nc(SCc3nc4ccccc4[nH]3)oc2-c2ccccc2)cc1 | 64 |
| O=C(CSc1nnc(NC(=O)c2ccc(Br)o2)s1)Nc1cc(C(F)(F)F)ccc1Cl | 64 |
| O=C(Nc1cc2ccccc2cc1NC(=O)c1ccc(N2C(=O)CCC2=O)cc1)c1ccc(N2C(=O)CCC2=O)cc1 | 57 |
| C=CCN(CC=C)S(=O)(=O)c1ccc(C(=O)Nc2nc(-c3ccc4ccccc4c3)cs2)cc1 | 86 |

| SMILES | FP signal (polarization) |
| --- | --- |
| O=C(NCCn1ncc2c(=O)n(Cc3cccc([N+](=O)[O-])c3)cnc21)C1CC(=O)N(c2ccc(F)cc2)C1 (stereo unspecified) | 71 |
| Cc1noc(NS(=O)(=O)c2ccc(N/C=C(\C#N)c3nc4ccccc4n3C)cc2)c1C | 68 |
| CC1=NN(c2ccccc2)C(=O)C1=Cc1c(C)[nH]n(-c2ccccc2)c1=O | 53 |
| CCn1cc(C(=O)N2CCN(Cc3cc(C)ccc3C)CC2)c2nn(-c3ccccc3)c(=O)c-2c1 | 64 |
| COc1ccc(OC)c(-c2cc3ccc(O)c(CN4CCN(C)CC4)c3oc2=O)c1 | 37 (active) |
| CCCCOc1ccccc1-c1cc2c(SCC(=O)Nc3ccc(NC(C)=O)cc3)nccn2n1 | 70 |
| COc1ccc(CCS(=O)(=O)Nc2ccc3c(c2)N(C)C(=O)C(C)(C)CO3)cc1 | 67 |
| O=S(=O)(NCC(c1ccsc1)N1CCOCC1)c1ccc(F)cc1F (stereo unspecified) | 65 |
| Cc1ccnc(NS(=O)(=O)c2ccc(NC(=O)c3ccc([N+](=O)[O-])o3)cc2)n1 | 61 |
| COc1ccc(CC(=O)Nc2ccc(SCC(=O)N3CCCC3)nn2)cc1OC | 61 |
| NC(=O)c1c(NC(=O)CCSc2ccc(Cl)cc2)sc2c1CCCCC2 | 102 |
| Cn1nc(-c2ccc3ccccc3c2)c(=O)n(C)c1=S | 50 |
| CC(=O)c1cccc(NC(=O)CSc2cc(C)c3ccccc3n2)c1 | 77 |
| COc1ccccc1CCNC(=O)C(=O)NC1CCCCCC1 | 51 |
| Cc1ccc(S(=O)(=O)Nc2ccc3c(c2)C(=O)NCCO3)c(C)c1 | 64 |
| SCCc1nc2ccccc2[nH]1 | 63 |
| Cc1cc(C)c2nc(N(CCn3cccn3)C(=O)c3cc4ccccc4o3)sc2c1 | 66 |
| CS(=O)(=O)c1ccc(Nc2nc(C(=O)NC3CC3)cs2)cc1 | 62 |
| O=C(NCCN1CCN(c2ccc(F)cc2)CC1)C(=O)NC1CC1 | 62 |
| CCCC(=O)Nc1cc(-c2cn3nc(OC)ccc3n2)ccc1OC | 70 |
| Cn1nc(-c2cccc(NC(=O)c3ccccc3C(F)(F)F)c2)ccc1=O | 56 |
| COc1cccn(Cc2n[nH]c(=S)n2C)c1=O | 59 |
| N/C(CS(=O)(=O)c1ccc(Cl)cc1)=N/O | 56 |
| C=Cc1cc2ccc(C)cc2nc1Cl | 58 |
